A selection: hits, their analogues and other compounds. The true share with any hit is near 13%.
Pf growth 96h = P. falciparum growth inhibition at 96 hours; AID 504834; hit rate 6.9% among 320,000; P. falciparum luciferase reporter growth, 96 h; Potency, µM (doses to about 28.7 µM), for the others: at the highest dose activity change, negative = inhibition, usual class: inhibitors; also: potency is read from the fitted curve at half-maximal effect
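P. falciparum expressing integrated firefly luciferase grown in erythrocytes (2% hematocrit, 0.05% parasitemia final) with compounds for 96 hours at 37 C, 5% CO2. Growth inhibition read as loss of luminescence after adding luciferase detection reagent.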
HCMV antiviral = blocks human cytomegalovirus replication; HFF cells, HCMV-luciferase reporter, 72 h; stronger effect = lower value; AID 1259415; hit rate 4.5% among 410,000; activity change, negative = inhibition, % at 57.5 µM; in the data active = activity change below about -60%; inconclusive = no clear call, values can overlap the other calls; inactive = above about -39%
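Compounds were evaluated in HFFs infected with an HCMV luciferase reporter virus (MOI 1 PFU/cell). Luciferase in lysates collected 72 h post infection served as the replication measure.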
HCV inh = blocks hepatitis C virus. Huh7.5.1 HCVcc-Cre infection, luciferase reporter, 44 h. Potency, µM (top dose mostly 41.8 µM), for the others: at the highest dose activity change, negative = inhibition, usual class: inhibitors. hit rate 3.4% among 340,000; also: potency is read from the fitted curve at half-maximal effect
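After 44 h co-culture of compound, cells and HCVcc-Cre (~0.5 moi), substrate is added for 15 min at room temperature and luciferase measured over 15 sec. Cells were seeded at 1,000/well and pre-cultured 4 h.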
Pf growth 48h = inhibits P. falciparum growth in the first generation, 48 h; P. falciparum luciferase growth in erythrocytes, 48 h; Potency, µM (series often up to 28.7 µM), inactives show top-dose activity change, negative = inhibition, usual class: inhibitors; hit rate 5.9% among 310,000; also: potency is read from the fitted curve at half-maximal effect
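Luciferase-expressing P. falciparum in infected erythrocytes (2% hematocrit, 0.1% parasitemia final) in RPMI 1640/0.5% Albumax were exposed to compound for 48 hours at 37 C, 5% CO2; growth read as luminescence.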
* marks the source's active call; other numbers are inactive results; i = inactive; ? = inconclusive; . = no result given; [ ] = dose if it differs, or a comment. Unless noted, calls follow the shape of the dose curve; as a rule, active = well fitted inhibition curve with a large enough effect; inconclusive = small, poorly fitted or top-dose-only effect, or another doubt; inactive = no such curve, though single readings can be large or run the other way. % is scaled to controls: 0 for no effect and ±100 for the full control effect.

SMILES	Pf growth 96h	HCMV antiviral	HCV inh	Pf growth 48h
Cc1onc(-c2c(F)cccc2Cl)c1C(=O)Nc1ccc(S(=O)(=O)N2CCOCC2)cc1	.	-69*	3%	.
CCOc1ccc(N2C(=O)/C(=C/c3cccs3)N(CC(=O)OC)C2=S)cc1	31%	18	4%	15%
CC(C)Cc1ccc(CN2CCCC(NC(=O)c3cccc(-n4cnnc4)c3)C2)cc1 (centres undefined)	-22%	-60*	?	13µM*
Cc1ccc(O)c(NC(=O)c2noc3c2CCc2ccccc2-3)c1	9.3µM*	14	?	?
COc1ccccc1/C=C(\NC(=O)c1ccc(OC)c(OC)c1)C(=O)Nc1cccc([N+](=O)[O-])c1	0%	-61*	-10%	-10%
O=[N+]([O-])c1ccc(/C=N/N/C(=N/c2ccccn2)c2ccccn2)cc1	293%	30	-18%	81%
COc1cc2c(cc1OC)C(COc1ccc3c(C)cc(=O)oc3c1)N(C(=O)Cc1ccc(F)cc1)CC2 (centres undefined)	.	6	.	.
CN1C(=O)N(C)c2ccc(Br)c3cccc1c23	15%	?	14µM*	31%
C=CCNc1nc(-c2ccccn2)nnc1-c1ccccc1	1.7µM*	-103*	?	.
Cc1cccc(C(=O)Nc2ccccc2OCc2cc(=O)n3cc(C)ccc3n2)c1	.	16	.	.
Cc1cc(C)c2nc(NC(=O)c3ccc(S(=O)(=O)N4CCc5ccccc54)cc3)sc2c1	.	-30	.	.
CC(O)C1C=CC=CC(=O)OC2CC3OC4C5OC5(C)CCC4(COC(=O)C4OC4(C)C(O)CO1)C2(C)C31CO1 (centres undefined)	.	-96*	.	.
CCN(CC)CCCNC(=O)c1ccc(OCC(=O)Nc2ccccc2C(F)(F)F)c(OC)c1	19µM*	-33	?	?
Cc1ccccc1-c1nc(CS(=O)(=O)CC(=O)NCC(C)c2ccccc2)c(C)o1 (centres undefined)	.	10	.	.
COc1ccc2ccccc2c1CNCCc1ccccc1	4%	-31	?	10µM*
O=C(c1cccc(Cl)c1)C1CCCN(C(=O)c2ccoc2)C1 (centres undefined)	10µM*	-35	-2%	-8%
COc1ccc(C(=O)N2CC(=O)Nc3ccc(C)cc3C2c2ccccc2)c(OC)c1 (centres undefined)	.	12	.	.
CC1(c2nnnn2Cc2ccccc2)CCC(=O)N1CCc1ccc(O)cc1 (centres undefined)	.	-14	.	.
CCOC(=O)CSc1nc2sc3c(c2c(=O)n1-c1ccccc1)CC(C(C)C)OC3 (centres undefined)	.	13	.	.
Cc1ccc(CNc2nc3ccccc3n3c(C)nnc23)cc1	.	0	.	.
CC(=O)C(C)Oc1ccc2c3c(c(=O)oc2c1)CCCC3 (centres undefined)	22%	62	?	39%
CCOC(=O)C1CCN(S(=O)(=O)c2ccc3c(c2)CC(=O)N3C)CC1	-6%	-5	3%	2.1µM*
Nn1cc(-c2ccccc2)nc1SCC(=O)N1CCN(S(=O)(=O)c2ccc3ccccc3c2)CC1	.	-12	-4%	9.3µM*
CCC1CN(C(=O)N2CCC(C(=O)NCCc3ccc(OC)cc3OC)CC2)c2cc(C)ccc2O1 (centres undefined)	.	-1	.	.
COc1cccc(C(C)(O)c2nc(-c3ccc(OC)c(OC)c3)cs2)c1 (centres undefined)	.	-20	.	.
SMILES	Pf growth 96h	HCMV antiviral	HCV inh	Pf growth 48h
O=C(c1ccco1)N1CCN(C(=O)c2cnn(-c3cccc(F)c3)c2C2CCNCC2)CC1	?	-17	17%	-7%
COc1ccccc1NC(=O)C(Cc1ccccc1)NS(=O)(=O)c1ccc2c(c1)c(=O)n(C)c(=O)n2C (centres undefined)	.	-30	.	.
CC(C)(C)NC(=O)CSc1nc(Cc2ccccc2)nc2ccccc12	13µM*	-67*	13µM*	-17%
Cc1oc2c(c(C)cc3oc(=O)c(CC(=O)NCc4ccc(F)cc4)c(C)c32)c1C	.	-25	.	.
COc1ccccc1Cc1c(-c2ccc(Cl)cc2)nc2ccc(C)cn12	.	60	.	.
O=C(Cc1csc(Nc2nc(=S)[nH]c3ccccc23)n1)NCCCN1CCN(c2ccccc2F)CC1	?	-98*	4µM*	8%
CSc1nc2sc3c(c2c(=O)n1Cc1ccccc1)CCC(C(C)(C)C)C3 (centres undefined)	.	-14	.	.
COc1ccc(C2=Nc3ccccc3N(C(=O)c3ccc(C)cc3)C2C(=O)NCc2ccccc2)cc1 (centres undefined)	.	-12	.	.
CC(C)c1ccc(S(=O)(=O)N2CCN(C(=S)NCc3ccco3)CC2)cc1	?	-39	-23%	?
COc1ccc(CCNC(=O)CNC(=O)c2nn(-c3ccc(OC)c(OC)c3)c(=O)c3ccccc23)cc1OC	60%	-18	-11%	9.3µM*
O=C(O)c1ccc(N/N=C/C=C/c2ccccc2[N+](=O)[O-])cc1	i	39	27%	i
Cn1ncc(C(=O)N2CCN(c3ccc(F)cc3)CC2)c1C1CCN(C(=O)OC(C)(C)C)CC1	.	0	.	.
O=C(O)c1cccnc1SC1CC(=O)N(c2ccccc2)C1=O (centres undefined)	1%	-28	15%	?
Cc1cc(C)cc(Nc2cc(C(=O)NC3CCC(C)CC3)c3ccccc3n2)c1 (centres undefined)	.	25	.	.
CN(C)S(=O)(=O)c1ccc(NC(=O)C2CC(=O)N(Cc3ccccc3Cl)C2)cc1 (centres undefined)	?	-25	-6%	?
Cc1c(CN2CCc3c([nH]c4ccccc34)C2C2CCCCC2)cnn1C (centres undefined)	5.9µM*	12	-13%	?
CCOC(=O)c1ccc(NC(=O)C2CCCN(c3ncnc4onc(-c5ccc(F)cc5)c34)C2)cc1 (centres undefined)	.	3	.	.
O=C1C2CCCN2C(c2cccc(Cl)c2)N1c1ccccn1 (centres undefined)	2%	8	4%	-1%
COc1cccc(/C=C(/C(=O)OCC(=O)NC2CCCCCCC2)c2ccccc2)c1	0%	?	11µM*	-2%
O=c1c2ccccc2nc(C[n+]2ccccc2)n1-c1cccc(C(F)(F)F)c1	12µM*	-6	-3%	-18%
Cc1ccsc1CN(C(=O)c1ccc(OCC(C)C)cc1)C1CCS(=O)(=O)C1 (centres undefined)	.	56	.	.
O=C(OCC1OC(OC(=O)c2cc(O)c(O)c(OC(=O)c3cc(O)c(O)c(O)c3)c2)[C@@H](OC(=O)c2cc(O)c(O)c(OC(=O)c3cc(O)c(O)c(O)c3)c2)C(OC(=O)c2cc(O)c(O)c(OC(=O)c3cc(O)c(O)c(O)c3)c2)C1OC(=O)c1cc(O)c(O)c(OC(=O)c2cc(O)c(O)c(O)c2)c1)c1cc(O)c(O)c(OC(=O)c2cc(O)c(O)c(O)c2)c1 (some centres undefined)	3µM*	.	.	3.4µM*
CCCCn1c(N)c(C(=O)OCC2CCCO2)c2nc3ccccc3nc21 (centres undefined)	18%	-14	?	9.3µM*
O=C(CCn1nc(-c2ccc(Cl)cc2)ccc1=O)NCc1cccnc1	4%	44	2%	1.2µM*
CCc1cccc(C)c1NC(=O)CSc1nc2ccccc2nc1Cc1ccccc1	.	-68*	.	.
SMILES	Pf growth 96h	HCMV antiviral	HCV inh	Pf growth 48h
CCOc1ccccc1NC(=O)c1ccccc1-c1nc(-c2ccccc2)no1	8.3µM*	15	?	?
CCCCNC(=O)C1c2ccccc2OCC(=O)N1CC(F)(F)F (centres undefined)	.	13	.	.
O=c1cc(CSc2nnc(COc3ccccc3)o2)c2ccccc2[nH]1	13%	2	12%	?
CCCCNc1nc2c(S(=O)(=O)c3ccc(C)cc3)nnn2c2ccsc12	.	17	.	.
CCCCNc1nnc(SCC(=O)N2CCN(S(=O)(=O)c3ccc4ccccc4c3)CC2)s1	5.2µM*	-2	?	.
COC(=O)CSc1ccc(S(=O)(=O)N2CCOCC2)cc1[N+](=O)[O-]	10µM*	?	16%	20%

From PubChem BioAssay
